The list is not random: actives were taken first. Their share in the collection is about 1.3%.
eLon inh: inhibitors of E. coli Lon protease, primary screen, biochemical, fluorescence polarization | P0A9M0 | purified E. coli Lon protease | inhibition, % at 7.94 µM | actives 0.42% (n = 360,000); in the data active = inhibition above about 13%, passing the limit was not always enough
Keap1 Nrf2 FP: Keap1-Nrf2 protein-protein interaction inhibitors, primary screen, biochemical, fluorescence polarization, single point; Keap1 Kelch-Nrf2 peptide fluorescence polarization, 1536-well; inhibition, % at 9.4 µM; actives 0.15% (n = 340,000); AID 504523, 2011; in the data active = inhibition above about 12%;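 also: human Keap1 Kelch domain with fluorescein labeled Nrf2 9mer peptide probe; higher means more block of Keap1 binding to Nrf2 peptide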
Target sequence (Q14145 whole entry, looked up, the tested form may be a part): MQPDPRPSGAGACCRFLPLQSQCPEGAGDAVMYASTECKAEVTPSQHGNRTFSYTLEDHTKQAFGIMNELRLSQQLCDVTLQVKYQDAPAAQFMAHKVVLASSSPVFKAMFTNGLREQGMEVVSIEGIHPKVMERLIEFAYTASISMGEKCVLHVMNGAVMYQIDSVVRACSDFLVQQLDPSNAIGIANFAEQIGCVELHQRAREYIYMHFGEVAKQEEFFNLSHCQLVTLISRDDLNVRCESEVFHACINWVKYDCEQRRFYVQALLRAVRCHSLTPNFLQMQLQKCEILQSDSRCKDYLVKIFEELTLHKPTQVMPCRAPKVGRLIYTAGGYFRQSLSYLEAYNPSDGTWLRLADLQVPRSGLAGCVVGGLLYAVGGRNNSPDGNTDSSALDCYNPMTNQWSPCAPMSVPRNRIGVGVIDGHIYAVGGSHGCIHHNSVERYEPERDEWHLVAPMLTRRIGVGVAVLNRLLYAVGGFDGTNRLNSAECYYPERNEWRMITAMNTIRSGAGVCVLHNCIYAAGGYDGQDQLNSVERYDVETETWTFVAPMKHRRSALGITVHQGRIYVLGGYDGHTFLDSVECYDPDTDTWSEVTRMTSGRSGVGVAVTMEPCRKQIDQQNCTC
C-LANA FP: inhibitors of KSHV C-LANA binding to DNA, primary screen, biochemical, fluorescence polarization, FAM-LBS DNA, MBP-C-LANA, single point | actives 0.078% (n = 340,000) | inhibition, % at 9 µM | Kaposi's sarcoma herpesvirus LANA C-terminal domain (residues 932-1162) DNA binding;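 active = highest replicate inhibition at or above 60% at 9 µM, even if other replicates fall short; inactive = all replicates below 60% inhibition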
RTF Ca sens act: cardiac RTF calcium sensitivity activators, primary screen, biochemical, IANBD-TnC fluorescence, EC20 calcium | IANBD-labeled TnC RTF fluorescence at EC20 calcium; 0% EC20 calcium, 100% full calcium | activation, % at 7.2 µM | actives 0.24% (n = 340,000) | AID 493008, 2010;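 active = activation above the mean over all tested compounds plus 3 SD, cut at about 30% in these data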;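 also: rise in fluorescence read as greater calcium sensitivity of cardiac thin filaments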
LANA-H2B inh: blockers of LANA interaction with H2A/H2B – biochemical, FP readout, HTS, primary screen; inhibition, % (concentration not given with the values); Protein LANA1 (Human herpesvirus 8 type P (isolate GK18)), Q9QR71; cell-free LANA-H2A/H2B peptide, fluorescence polarization; actives 0.6% (n = 320,000); in the data active = inhibition mostly above about 10%, no sharp cut-off; inactive = mostly below about 6.7%
RTF Ca sens inh: cardiac RTF calcium sensitivity inhibitors, primary screen, biochemical, IANBD-TnC fluorescence, EC70 calcium; inhibition, % at 7.15 µM; Troponin I, cardiac muscle (Homo sapiens) + Troponin T, cardiac muscle (Homo sapiens) + …; actives 0.12% (n = 340,000); IANBD-labeled cardiac RTF, Ca2+ fluorescence;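 active = inhibition above the mean inhibition of all tested compounds plus 3 SD, cut at about 17% in these data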;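 also: assay run at fixed EC70 calcium of 1.6 mM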
Keap1 TSA: Keap1 Kelch domain binders by thermal stabilisation, dose response, biophysical, thermal shift, RT-PCR instrument, cherry-pick. shares compounds with Keap1 Nrf2 FP. delta Tm; active compounds read high. max delta Tm, degrees C. actives 8% (n = 400); in the data active = max delta Tm above about 0.48 degrees C
Dye-only ctr: Sypro Orange dye melt without protein, dose response, artefact control for Keap1-Nrf2 interaction inhibitor project, biochemical, thermal shift counterscreen, cherry-pick. shares compounds with Keap1 Nrf2 FP. Sypro Orange dye-only thermal melt, no protein, delta Tm; top dose 26 µM. delta Tm, degrees C (test concentration not listed). 140 tested, under 10 active;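 active = at highest dose tested, delta Tm positive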
eLon confirm: E. coli Lon protease inhibitor retest, confirmation, biochemical, fluorescence polarization; shares compounds with eLon inh; actives 31% (n = 1,400); inhibition, % at 7.94 µM; purified E. coli Lon; in the data active = inhibition above about 16%
Numbers stand for hits; i = inactive; nt = no result shown; + = active, no number.

SMILES	eLon inh	Keap1 Nrf2 FP	C-LANA FP	RTF Ca sens act	LANA-H2B inh	RTF Ca sens inh	eLon confirm	others
O=C(O)C(O)(c1ccc(Cl)cc1)C1(O)CCCC1 (stereo not drawn)	i	nt	nt	nt	nt	nt	nt
COc1ccc2cc(C(=O)C3CCCN(C4CCOCC4)C3)ccc2c1 (stereo not drawn)	103	i	i	i	i	i	i
CC(=O)CC(c1ccccc1[N+](=O)[O-])c1c(O)c2ccccc2oc1=O (stereo not drawn)	i	i	i	i	i	i	nt
CCCOc1ccc(C(=O)NC(=S)N2C[C@H]3C[C@H](C2)c2cccc(=O)n2C3)cc1	i	i	i	i	i	i	nt
N#CCCn1cc(C(=O)NCc2ccccc2)c(-c2ccc3c(c2)OCCO3)n1	i	i	i	i	i	i	nt
CCCCCn1c(=O)c(C(=O)NCCc2ccccc2)c(O)c2ccccc21	i	i	i	i	i	i	nt
Nc1c2c(nc3ccccc13)CCN(Cc1ccccc1)C2	198	i	i	i	i	i	i
CCCCn1c(=O)c(C(=O)NCc2ccccc2OC)c(O)c2ccccc21	66	i	i	i	i	i	i
CCOC(=O)C1CCCN(c2ccc([N+](=O)[O-])c3nonc23)C1 (stereo not drawn)	193	i	90	393	nt	i	186
O=c1[nH]c(=O)n(Cc2ccco2)c(O)c1C=NCc1ccc2c(c1)OCO2	20	i	i	i	i	i	i
O=C1NC(=O)C2(CCN(c3ccccc3)CC2)C(=O)N1	i	i	i	i	nt	i	nt
CN1CCCN(c2ccc([N+](=O)[O-])nc2)CC1	i	i	i	i	i	i	nt
CCOC(=O)c1sc(/N=C/c2c(O)n(-c3ccccc3)c(=O)[nH]c2=O)c(C#N)c1C	i	i	i	i	i	i	nt
CCOC(=O)c1c(/N=C/c2c(O)n(-c3cccc(C)c3)c(=O)[nH]c2=O)sc2c1CCCC2	i	72	i	i	i	i	nt	Keap1 TSA=i
O=c1[nH]c(O)c(/C=C2\C=Nc3ccc(OCc4ccccc4)cc32)c(=O)[nH]1	27	i	i	48	i	i	30
Cc1cc(O)c2c(c1)C(=O)C13C(=C2O)C(=O)[C@H]2[C@@H](O)[C@@H]1[C@H]1[C@H](O)[C@@H]3C(=O)C3=C(O)c4c(O)cc(C)cc4C(=O)C312 (stereo partly drawn)	i	i	i	i	i	i	nt
CC1=NCCc2c1[nH]c1cc(O)ccc21	+	102	168	334	142	i	+	Keap1 TSA=i;Dye-only ctr=i
O=c1[nH]c(O)c(C=NCCc2ccccc2)c(=O)[nH]1	i	i	i	i	i	i	nt
Cc1nc2cc([N+](=O)[O-])ccc2c(=O)n1-c1ccccc1[N+](=O)[O-]	15	i	i	i	i	i	i
CN1C[C@H](CO)C=C2c3cccc4[nH]cc(c34)C[C@H]21	84	i	i	i	i	i	i
COc1cc(C(O)CNC(C)C)cc(F)c1OC (stereo not drawn)	23	i	i	i	i	i	i
O=C(O)[C@H]1C[C@@H]1[C@H](NP(=O)(c1ccccc1)c1ccccc1)c1ccccc1	i	i	i	i	i	i	nt
COC1C(C)OC(OC2CC(C)(O)Cc3cc4c(c(O)c32)C(=O)c2c(O)cc3c(c2C4=O)OC2OC3(C)C(O)C(N(C)C)C2O)C(OC)C1(C)OC (stereo not drawn)	+	i	i	678	nt	i	104
Cc1ccc(N=Cc2c(O)n(C)c(=O)n(C)c2=O)cc1	46	i	i	i	i	i	i
CC1=C[C@@H]2c3cccc4[nH]cc(c34)C[C@H]2N(C)C1	116	14	i	36	i	i	67	Keap1 TSA=i
SMILES	eLon inh	Keap1 Nrf2 FP	C-LANA FP	RTF Ca sens act	LANA-H2B inh	RTF Ca sens inh	eLon confirm	others
COc1ccc(S(=O)(=O)N2Cc3cnnn3-c3ccccc3C2C#N)cc1 (stereo not drawn)	i	i	i	i	nt	i	nt
CN1CCN(Cc2ccc(N)cc2)CC1	i	i	i	i	i	i	nt
C1=C(c2c[nH]c3ccccc23)CCN(Cc2ccccc2)C1	i	i	i	i	i	i	nt
CN1CCN(Cc2cc(C(C)(C)C)c(O)c(C(C)(C)C)c2)CC1	25	i	i	i	i	i	i
Cc1nc2cc([N+](=O)[O-])ccc2c(=O)n1-c1ccc(Br)cc1	i	i	i	i	i	i	nt
CC(=O)N1CC(=O)Nc2ccc(C)cc2C1c1ccccc1 (stereo not drawn)	i	i	i	i	i	i	nt
Cc1nn(Cc2ccccc2Cl)c(Cl)c1C(=O)O	15	i	i	i	i	i	i
COc1ccc2[nH]c(C)c(CCNCc3cccnc3)c2c1	69	i	i	i	i	i	33
C/C(=N\NC(=S)Nc1ccccc1)c1c(O)n(C)c(=O)n(C)c1=O	i	i	i	i	i	i	nt
CCC1(CC)C(=O)NC(=O)N(c2ccccc2)C1=O	i	i	i	i	nt	i	nt

Screens as filed in PubChem.
